SMILES strings stand for the structures. The whole screen tested about 140,000 compounds, of which about 2,100 (1.5%) were called active. The sample holds actives, similar compounds and a random draw of the others, so the mix is not that of the screen. Unmarked numbers belong to inactive results. Rule as the data show it: active = protection mostly above about 24% (no sharp cut-off); inactive = mostly below about 26%.

This passage reports protection (pct of control) results from PubChem BioAssay AID841 (Emory University Molecular Libraries Screening Center, 2007).

The assay in a line: compounds protecting cells from measles virus cytopathic effect, primary screen, measles RdRp inhibitor project, single point, MLSMR library, absorbance (AID 841). The following applies: Measles virus-infected cells, CPE protection, at 4 µM, active compounds read high. In general terms: Protection from cytopathic effect is a common read-out in antiviral testing.
With `Cc1ccccc1C(OCCN(C)C)C1CCCCC1` (centres undefined), the protection (pct of control) was 53.1% (active).

As to `O=C(/C=C/c1cccc([N+](=O)[O-])c1)NCCSCc1ccco1`, the protection (pct of control) was 4%. With `Cc1ccccc1C1=NC(C(F)(F)F)(C(F)(F)F)c2c(n(-c3ccc(F)cc3)c(=O)[nH]c2=O)N1`, the protection (pct of control) is 14.5%. Regarding `CCOc1cc(C(=O)Nc2ncccn2)cc(OCC)c1OCC`, the protection (pct of control) is 2.67%. Consider `COc1cc2c(cc1OC)C(=O)NCC(C)(C)O2`, for which the protection (pct of control) was 6.34%. Regarding `COc1ccc(CNC(=O)CN(Cc2ccc(Cl)cc2)S(C)(=O)=O)cc1`, the protection (pct of control) was 24.2%. As for `Cc1cccc(NC(=O)/C=C/c2ccc3c(c2)OCO3)n1`, the protection (pct of control) was 46.6% (active). For the compound `CCOc1ccc(NC(=O)c2ccc(CSc3nnnn3C)cc2)cc1`, the protection (pct of control) is 10.1%. For the compound `Cc1nc2cc(NC(=O)CSc3nc4c(C)cccc4cc3C#N)ccc2s1`, the protection (pct of control) was 7.78%. Consider `CCOC(=O)c1c(C)[nH]c(=S)c(C#N)c1-c1ccccc1`, for which the protection (pct of control) was 1.99%. Turning to `COc1cc2c(cc1/C=C1/NC(=O)N(c3ccccc3)C1=O)OCO2`, the protection (pct of control) is 22.7%.

Regarding `CO/N=C(\N)c1ccc([N+](=O)[O-])cc1`, the protection (pct of control) is 2.5%. For the compound `COC(=O)C1=CN(C)C=C(C(=O)OC)C1c1ccc(Cl)cc1Cl`, the protection (pct of control) was 4.66%. With `COc1ccc(-c2csc(NC(=O)COC(=O)c3ccc(Br)o3)n2)cc1` the figure was 7.27%; with `O=C(Cn1c(=O)n(Cc2ccco2)c(=O)c2ccccc21)NCC1CCCO1` (centres undefined), 42.5% (active). For the compound `Cc1ccc(SCC(=O)Nc2ccc3c(c2)OCCO3)cc1`, the protection (pct of control) was 26.6% (active). As to `Cc1ccc(-c2nc(C)sc2CC(=O)OCC(=O)Nc2c(F)cccc2F)cc1`, the protection (pct of control) was 4.46%.

On to `Cc1cc(=O)n2nc(N3CCCC(C(=O)N4CCN(C)CC4)C3)sc2n1` (centres undefined), for which the protection (pct of control) was 14.9%. Regarding `Cc1cccc(-n2c(SCC(N)=O)nc3c(c2=O)C2(CCCCC2)Cc2ccccc2-3)c1`, the protection (pct of control) is 29.9% (active). In the case of `CCOC(=O)c1c(NC(=O)Cn2nc(C(F)(F)F)cc2C)sc2c1CCC2`, the protection (pct of control) was 20.5%. Turning to `Cc1cc(=O)oc2ccc(OCC(=O)O)cc12`, the protection (pct of control) is 16.4%. Take `Cc1ccc2[nH]c(C(=O)O)c(NC(=O)c3ccccc3[N+](=O)[O-])c2c1`: the protection (pct of control) is 14.1%. As for `CS(=O)(=O)c1ccc2nc(NC(=O)C3C4C=CC(C4)C3C(=O)O)sc2c1` (centres undefined), the protection (pct of control) is 18.3%. As for `Cc1ccc(-c2cc(C(=O)N/N=C/C=C/c3ccccc3)n[nH]2)o1`, the protection (pct of control) is 25.7%. On to `OC(COc1ccccc1)Cn1cc(Br)cn1` (centres undefined), for which the protection (pct of control) was 17.3%. Regarding `O=C(C(Cl)Cl)N1CCN(c2ccccn2)CC1`, the protection (pct of control) is 29.5% (active). For `O=[N+]([O-])c1ccc(NCCCO)c(C(F)(F)F)c1`, the protection (pct of control) is 10.7%. Turning to `CC(=O)Nc1cccc(NC(=O)c2c(-c3ccccc3)noc2C)c1`, the protection (pct of control) is 14.1%.

As to `COc1ccc(F)cc1S(=O)(=O)Nc1ccc2c(c1)OCO2`, the protection (pct of control) was 5.59%. With `CC1CN(S(=O)(=O)c2ccc(C(=O)Nc3sccc3C(N)=O)cc2)CC(C)O1` (centres undefined) the figure was 9.47%; with `CCCc1cc(=O)[nH]c(SCC(=O)OCc2ccccc2)n1`, 13.7%; with `Cc1ccc(Cn2ccc(NC(=O)c3cc(C(C)C)on3)n2)cc1`, 10.8%. `CS(=O)(=O)c1ccc2nc(NC(=O)CN3CCCCCC3)sc2c1`: the protection (pct of control) was 4.57%.

Consider `Fc1ccc(CNCc2ccc(Br)cc2)cc1`, for which the protection (pct of control) was 8.72%. Consider `Fc1c(F)c(C(F)(F)F)c(F)c(F)c1N1CCN(c2ccc3nnc(C(F)(F)F)n3n2)CC1`, for which the protection (pct of control) is 52.3% (active). Regarding `CCOc1ccc2nc(C(=O)N3CCCC(C)C3)sc2c1` (centres undefined), the protection (pct of control) is 14.9%.

`COC(=O)c1c(NC(=O)CN2CCN(S(=O)(=O)c3ccccc3[N+](=O)[O-])CC2)sc2c1CCC(C)C2` (centres undefined): the protection (pct of control) is 1.76%.

In the case of `Cc1ccc(NC(=O)CN(C)Cc2ccc(F)cc2)c([N+](=O)[O-])c1`, the protection (pct of control) was 64.2% (active). For the compound `CC(=O)Nc1ccc(NC(=O)c2sc3nc4c(c(-c5ccc(C)cc5)c3c2N)CCC4)cc1`, the protection (pct of control) was 9.68%. Turning to `O=C(CN1CCCCCC1)N1c2ccccc2Sc2ccc(C(F)(F)F)cc21`, the protection (pct of control) was 27.8% (active).

In the case of `COc1ccc(Br)cc1CN(C)CC(=O)Nc1cc([N+](=O)[O-])ccc1OC`, the protection (pct of control) is 4.74%. With `COc1cc(C2CC(=O)c3cnc(NC(C)=O)nc3C2)cc(OC)c1OC` (centres undefined), the protection (pct of control) is 62.5% (active). The figure for `O=C(CNC(=O)C(c1ccccc1)c1ccccc1)N/N=C\c1ccc2c(c1)OCO2` is 17.5%. As for `O=C(COc1ccc2oc3c(c2c1)CCCC3)Nc1ccccn1`, the protection (pct of control) was 9.54%. With `Cc1ccccc1Cn1nc(C)c(NC(=O)C(F)(F)F)c1C` the figure was 2.3%; with `Cc1ccc(C)c(NC(=O)CSc2nc3c(oc4ccccc43)c(=O)n2-c2ccccc2)c1`, 11.7%; with `NC(=O)Cc1ccc2sc(-c3ccccc3)nc2c1`, 30.1%. The figure for `CCN(CC)S(=O)(=O)c1ccc(C)c(NC(=O)COc2ccc(Br)cc2Cl)c1` is 52.8% (active).

Consider `CCCSc1nc2c(c(=O)n(C)c(=O)n2C)n1Cc1ccc(C)cc1`, for which the protection (pct of control) is 16.6%. With `CCCCn1c(=O)c(CCC(=O)OCC(=O)Nc2ccc(C)c(Cl)c2)nc2ccccc21` the figure was 23.4%. Take `N#Cc1c(-c2ccc(F)cc2)cc(C2CC2)nc1SCC(=O)c1cccs1`: the protection (pct of control) is 17.3%.

For the compound `COc1ccc(OC)c(-n2nnnc2SCC(=O)Nc2cc(C)ccc2OC)c1`, the protection (pct of control) was 17.2%.

`COc1cc(/C=N\NC(=O)c2nonc2N)c(OC)cc1Br`: the protection (pct of control) is 4.84%. In the case of `Cc1cc(Cl)ccc1OCCCC(=O)NCc1ccncc1`, the protection (pct of control) was 6.27%.

For `O=C(COc1ccc(/C=N/NC(=O)c2ccc(O)cc2)cc1)Nc1ccc([N+](=O)[O-])cc1`, the protection (pct of control) was 40.1% (active).

Turning to `Cc1ccc(Cl)cc1-c1ccc(/C=N/n2cnnc2)o1`, the protection (pct of control) was 70.5% (active). With `CCc1cccc(NC(=O)CCC(=O)O)c1`, the protection (pct of control) was 4.18%. As to `CN(C(=O)c1c(Cl)cnn1C)C12CC3CC(CC(C3)C1)C2`, the protection (pct of control) was 6.9%. As to `COC(=O)[C@H]1Cc2cnoc2C[C@]1(C)C(=O)O`, the protection (pct of control) is 8.42%.

For the compound `CCOC(=O)c1sc(NC(=O)COc2ncnc3ccccc23)c(C(=O)OCC)c1C`, the protection (pct of control) was 23.3%. On to `CCC(=O)N1c2ccc(S(=O)(=O)CCC(=O)N3CCN(c4ccccc4)CC3)cc2CC1C` (centres undefined), for which the protection (pct of control) is 8.07%.

Regarding `CCOCCCNC(=O)C(NC(=O)CNC(=O)c1ccccc1)c1ccc(C)cc1` (centres undefined), the protection (pct of control) is 7.37%.

As for `CC(=O)COc1ccc2c(-c3ccccc3)cc(=O)oc2c1`, the protection (pct of control) is 68.7% (active). For the compound `CCNC(=S)N1CCN(C(=O)c2ccco2)CC1`, the protection (pct of control) is 9.63%. Consider `CCCCOc1ccc(CSC(=N)N)cc1[N+](=O)[O-]`, for which the protection (pct of control) is 23.1%. As to `CCn1c(O)c(N=NC(=O)c2cccc(S(=O)(=O)N3CCCCC3)c2)c2ccccc21`, the protection (pct of control) was 28.2%. Regarding `COc1ccc([C@H]2[C@H](C(C)=O)N3N=Cc4ccccc4C3C23C(=O)OC(C)(C)OC3=O)cc1` (some centres undefined), the protection (pct of control) is 9.43%. With `C=CCN(c1ccc(C(=O)Nc2cc(C)cc(C)c2)cc1)S(C)(=O)=O`, the protection (pct of control) was 12.6%. With `CCCCCCOC(=O)NCC(O)c1ccccc1` (centres undefined), the protection (pct of control) was 31.3% (active). For the compound `Cc1cccc(-n2c(N)cc(=O)nc2SC(C)C(=O)NC2CCCCC2)c1` (centres undefined), the protection (pct of control) was 20.2%. For the compound `Cc1nn(-c2ccccc2)c(Cl)c1C(=O)Nc1ccccc1`, the protection (pct of control) is 5.22%. With `C=CCn1c(=N)n(CC(O)COc2ccc(OC)cc2)c2ccccc21` (centres undefined) the figure was 19.9%; with `COC(=O)C(C)Sc1nc2c(c(=O)n(C)c(=O)n2C)n1Cc1cccc(C)c1` (centres undefined), 13.3%; with `Cc1[nH]c2ccccc2c1C(=O)COC(=O)c1c(-c2ccccc2)noc1C`, 3.64%. For `CCC(=O)Nc1cccc(NC(=O)c2cccnc2)c1`, the protection (pct of control) was 5.87%. Take `COC(=O)c1ccc(NC(=O)CSc2nnc(Cc3cccn3C)n2-c2ccc(F)cc2)cc1`: the protection (pct of control) was 43.4% (active).

Take `O=C(Nc1cccc(NC(=O)N2CCN(c3ccccc3)CC2)c1)N1CCN(c2ccccc2)CC1`: the protection (pct of control) is 27.8%.

On to `CSCc1cc(N(C)C)nc(SCc2ccc(Cl)cc2Cl)n1`, for which the protection (pct of control) was 3.22%. On to `Cc1cccc(C(=O)NC(=S)N2CCN(c3ccc([N+](=O)[O-])cc3)CC2)c1`, for which the protection (pct of control) is 6.39%. The figure for `COC(=O)C(C)Oc1ccc2c(-c3cccc([N+](=O)[O-])c3)cc(=O)oc2c1` (centres undefined) is 4.97%. The figure for `Cc1cc(C)cc(OCC(=O)NNC(=O)CCN2C(=O)c3ccccc3C2=O)c1` is 9.19%; for `CC1CCCN(S(=O)(=O)c2ccc(N(C(=O)c3cnccn3)C(C(=O)NC3CCCCC3)c3cccs3)cc2)C1` (centres undefined) it is 5.77%; for `CSCc1cc(N2CCOCC2)nc(SCc2ccc(Cl)cc2Cl)n1` it is 71.8% (active). Take `CCOc1ccc(-c2n[nH]c(=S)n2/N=C/c2cc3c(cc2[N+](=O)[O-])OCO3)cc1`: the protection (pct of control) is 2.01%.

As for `COC(=O)c1ccc(C(=O)OC)c(NC(=S)N2CCN(c3ccc(F)cc3)CC2)c1`, the protection (pct of control) is 54.6% (active).

Consider `CCOCC(=O)Nc1sc2c(c1C(=O)OCC)CCCC2`, for which the protection (pct of control) is 7.18%. As to `CCN=C1S/C(=C\c2cc(Br)ccc2OCC(=O)OCC)C(=O)N1CC`, the protection (pct of control) is 4.59%. Turning to `COc1ccc(-n2c(C)cc(C(=O)COC(=O)c3cc(OC)c(OC)cc3NC(=O)c3cccs3)c2C)cc1`, the protection (pct of control) is 5.86%. As for `CCn1c(C(C)NC(=O)c2ccc(C)cc2)n[nH]c1=S` (centres undefined), the protection (pct of control) is 13.2%. With `Cc1ccc(SCCC(=O)OCC(=O)Nc2ncc(Cl)cc2Cl)cc1`, the protection (pct of control) is 25.6%. On to `COc1ccc(NC(=O)CN(Cc2ccccc2)S(C)(=O)=O)cc1OC`, for which the protection (pct of control) is 34.5%. The figure for `O=C(COc1ccc([N+](=O)[O-])cc1)Nc1ccc(N2CCCC2)cc1` is 18.8%; for `CC(OC(=O)CNS(=O)(=O)/C=C/c1ccccc1)C(=O)Nc1ccc(S(=O)(=O)N2CCCC2)cc1` (centres undefined) it is 8.77%. With `C/C(Cc1ccccc1)=N\NC(=O)CNC(=O)c1cccc(Br)c1` the figure was 4.73%.
